# Source: PubChem BioAssay (NCI)
# “And” between values parts separate entries of the source, which are not always exact repeats. Equal values may be shown once. The panel holds about 83,000 compounds, 20% with a hit somewhere; the sample as a whole holds those more often.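 Single-concentration screen, 48 h exposure, 96-well plates. Endpoint: percent growth. Below 10 = active.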 Values without a mark were called inactive. The source made the active and inactive calls.
# System: MDA-MB-468 breast
# Test: NCI-60 one-dose screen, 48 h (100 = growth as untreated, 0 = no growth, -100 = all killed)
# Details: 10 µM unless noted
row,Structure (SMILES),growth
1,Cc1cc[c-]cc1.Fc1c[c-]c(-c2ccccn2)c(F)c1.[Pt+2].c1ccc([PH+](c2ccccc2)c2ccccn2)cc1,51%
2,CC[CH2][Sn]([Cl])([Cl])[CH2]CC,22.4%
3,COc1ccc(OC)c(/C=C(/C)[N+](=O)[O-])c1,-40.8% (active)
4,COC(=O)CC[C@H](Cc1ccccc1)NC(=O)c1csc([C@@H](C[C@H](C(C)C)N(C)C(=O)[C@@H](NC(=O)[C@H]2CCCCN2C)C(C)C)OC(C)=O)n1,66.9%
5,CC12CCC(=O)C=C1C(O)CC1C2CCC2(C)C(O)CCC12 (configuration not stated),104%
6,C[N+]12CCC34C5=CC(=O)C(=O)C=C5[N+]5(C)C(=O)CC6OCC=C(C1)C(CC32)C6C45 (configuration not stated),99.9%
7,Nc1nc(=S)nc(N)[nH]1,99.3%
8,COc1cc(/C=C/[N+](=O)[O-])c([N+](=O)[O-])cc1OC,-71.2% (active)
9,C=CC[PH+](c1ccccc1)c1ccccc1.C=CC[PH+](c1ccccc1)c1ccccc1.[Pt+2].[S-]c1ncccn1.[S-]c1ncccn1,-5.58% (active)
10,CC(=O)Oc1ccccc1C(=O)NCCC[Se]C#N,19%
11,C[C@]12CCC(=O)C[C@@H]1CC[C@@H]1[C@@H]2CC[C@]2(C)[C@@H](OC(=O)N(CCCl)N=O)CC[C@@H]12,-45.8% (active)
12,CN(CCCl)c1ccc(/C=C/C2=[N+](C)c3ccccc3C2(C)C)cc1,-1.54% (active)
13,COc1ccc(/C=C(\C)[N+](=O)[O-])cc1OC,-77.3% (active)
14,C=CCCCN=C=S,33.9%
15,CC[C@H](C)[C@H](NC(=O)c1ncccn1)C(=O)N(C)[C@H](C[C@@H](OC(C)=O)c1nc(C(=O)N[C@@H](Cc2ccccc2)C[C@H](C)C(=O)OC)cs1)C(C)C,23%
16,CSc1ccccc1NP1(=O)OCC(C)([N+](=O)[O-])CO1 (configuration not stated),105%
17,C[As](=O)(O)c1ccc(C(=O)O)cc1,99.8%
18,FC(F)=C(F)c1ccccc1,105%
19,COc1cc(OC)c(S(=O)(=O)N(CCCl)CCCl)cc1C(=O)/C=C/c1ccc(Cl)cc1,47.6%

row,Structure (SMILES),growth
1,CC[PH+](CC)CC.O=COC1OC([S-])C(OC=O)C(OC=O)C1OC=O.[Au+] (configuration not stated),-78.8% (active)
2,O=C(C(=O)N1CCCC1)c1cn(CCCCCn2cc(C(=O)C(=O)N3CCCC3)c3ccccc32)c2ccccc12,91%
3,Cc1ccc(C(=O)NCCCOc2ccc(N3C(N)=NC(N)=NC3(C)C)cc2Cl)cc1S(=O)(=O)F,123%
4,NCCc1cc(O)c(O)cc1O,96.2%
5,CC[C@H](C)[C@H](NC(=O)CN(C)C)C(=O)N(C)[C@H](C[C@@H](OC(C)=O)c1nc(C(=O)NC23CC(C(=O)OC)(C2)C3)cs1)C(C)C,-14.9% (active)
6,CCCCCCCOC(C(=O)OCCN(CC)CC)(c1ccccc1)c1ccccc1,79.7%
7,COC(=O)[C@@H](C)C[C@H](Cc1ccccc1)NC(=O)c1cccc([C@@H](C[C@H](C(C)C)N(C)C(=O)[C@@H](NC(=O)[C@H]2CCCCN2C)C2CC2)OC(C)=O)n1,35.3%
8,CCOP(=O)(NC)OCC,94.2%
9,COc1ccc(C(O)(C(=O)O)c2ccc(OC)cc2)cc1,104%
10,COC(=O)[C@@H](C)C[C@H](Cc1ccccc1)NC(=O)c1csc([C@@H](C[C@H](C(C)C)N(C)C(=O)C2(NC(=O)[C@H]3CCCCN3C)CC2)OC(C)=O)n1,-4.03% (active)
11,Oc1ccccc1C=NCCN=Cc1ccccc1O,107%
12,CCCC(C)SP(=S)(SC(C)CCC)SC(C)CCC (configuration not stated),-25.4% (active)
13,CCn1c2ccccc2c2cc(C(=O)c3cccc4c3CCCN4)ccc21,96.4%
14,O=NN1CCCCC1,106%
15,C[C@]12CC[C@H]3[C@@H](CC4SC(N)=NC45C/C(=N/NC(N)=O)CC[C@]35C)[C@@H]1CCC2=O (some centres not stated),-46.2% (active)
16,CN1C(=O)C(=Cc2cn(CCCCCCn3c4ccccc4c(=O)c4ccccc43)c3ccccc23)C(=O)N(C)C1=O,81%
17,O=C(CCCN1CCC2(CC1)C(=O)NCN2c1ccccc1)c1ccc(F)cc1,103% and 32.6%
18,CCOC(=O)CCC(NC(=O)C(Cc1ccc(N(CCCl)CCCl)cc1)NC=O)C(=O)OCC (configuration not stated),-89.3% (active)
